Molecules are shown by their SMILES. Some of the results follow.

This passage reports RGS19–Galpha-o binding response results from PubChem BioAssay.

This assay addresses Regulator of G-protein signaling 19 (Homo sapiens) (UniProt P49795). As to the kind of experiment: small molecules altering RGS protein interactions with GNAO1 – biochemical, multiplexed beads, flow cytometry, RGS4/7/8/16/19, primary screen (AID 1504).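 Further: fluorescently labeled Galpha-o bound to GDP with aluminium fluoride binding biotinylated RGS beads.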 The note with it: multiplexed bead flow cytometry, measured here: RGS19 interaction, at 10 µM. Background: In flow cytometry, cells or beads pass a laser one at a time.

The compound `CC(C)N(CC#CCC1(O)c2ccccc2-c2ccccc21)C(C)C` yielded an RGS19–Galpha-o binding response of 78.4%.
